Results filed as inconclusive are left out. Activity calls are given as the source filed them. The calls were made as follows, unless noted: active = hit-call score of the fitted dose curve at least 0.9, where 1 is the maximum; inactive = score below 0.9.
Assays:
[1] = ATG_TAL_CIS: Attagene CIS-FACTORIAL HepG2 Assay for human TAL Basal Promoter (AID 2282966); details: HepG2 Attagene cis-factorial TAL promoter reporter; actives raise or lower the signal;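 also: background control endpoint measuring basal TAL promoter reporter mRNA not a specific factor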
Procedure, shortened: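 After 24 hours of chemical exposure, transfected HepG2 cells yielded RNA that was converted to 6-FAM-labelled, HpaI-digested reporter fragments for capillary electrophoresis. Values derive from bidirectional fitting against DMSO controls.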

[2] = ATG_TGFb_CIS: Attagene CIS-FACTORIAL HepG2 Assay for human Transforming Growth Factor (TGF) (AID 2282967); details: HepG2 Attagene CIS TGFb reporter, mRNA transcription; actives raise or lower the signal
Procedure, shortened: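 Multiplexed cis-reporter HepG2 system, 24 h treatment; mRNA induction read by fluorescence after RT-PCR and CE; DMSO negative control, bidirectional curve fitting.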

[3] = ATG_VDRE_CIS: Attagene CIS-FACTORIAL HepG2 Assay for human Vitamin D Receptor Element (VDRE) (AID 2282968); details: HepG2 VDRE cis-reporter transcription, actives raise or lower the signal
Procedure, shortened: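 Compounds were applied for 24 h to HepG2 cells transfected with promoter-regulated reporter units. Total RNA was reverse-transcribed, and reporter amplicons were fluorescently labelled and sized by capillary electrophoresis.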

[4] = target: X-box-binding protein 1 (Homo sapiens) (UniProt P17861); assay: ATG_Xbp1_CIS: Attagene CIS-FACTORIAL HepG2 Assay for human X-box Binding Protein 1 (XBP1) (AID 2282972); details: HepG2 XBP1 cis-element reporter, Attagene multiplex; actives raise or lower the signal
Procedure, shortened: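 Human hepatoma HepG2, cis-element reporter system, 24 h treatment; mRNA quantified by RT-PCR/CE fluorescence; fit relative to DMSO.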

[5] = target: Estrogen-related receptor gamma (Homo sapiens) (UniProt P62508); assay: ATG_ERRg_TRANS: Attagene TRANS-FACTORIAL HepG2 Assay for human Estrogen-Related Receptor gamma (ERRg) (AID 2282977; active = hit-call score of the fitted dose curve at least 0.9, where 1 is the maximum;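 also: hits increase reporter signal over DMSO so potencies reflect activators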); details: HepG2 Attagene TRANS reporter, ERRg transactivation
Procedure, shortened: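 Induction of reporter transcripts through a chimeric NR-Gal4 protein is quantified in transfected human HepG2 liver cells after 24 h chemical exposure, using RT-PCR with capillary electrophoresis detection and DMSO as baseline.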

[6] = target: Oxysterols receptor LXR-beta (Homo sapiens) (UniProt P55055); assay: ATG_LXRb_TRANS: Attagene TRANS-FACTORIAL HepG2 Assay for human Liver X Receptor beta (LXRb) (AID 2282981; active = hit-call score of the fitted dose curve at least 0.9, where 1 is the maximum); details: HepG2 Attagene TRANS GAL4-LXRb reporter, mRNA
Procedure, shortened: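 Multiplexed reporter assay, HepG2, 24 h dosing. Fluorescence of labelled RT-PCR products after capillary electrophoresis gives transcript level; positive fitting direction relative to DMSO.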

[7] = target: Hepatocyte nuclear factor 4-alpha (Homo sapiens) (UniProt P41235); assay: ATG_HNF4a_TRANS: Attagene TRANS-FACTORIAL HepG2 Assay for human Hepatocyte Nuclear Factor 4 alpha (HNF4a) (AID 2282982; active = hit-call score of the fitted dose curve at least 0.9, where 1 is the maximum); details: HepG2 HNF4a transactivation reporter, mRNA readout
Procedure, shortened: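 Endpoint reflects transcriptional activation of a GAL4-UAS reporter by an HNF4a-GAL4 chimera in transfected HepG2 cells, 24 h post-dosing. Fluorescence from RT-PCR products separated by capillary electrophoresis; DMSO baseline.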

[8] = ATG_M_06_TRANS: Attagene TRANS-FACTORIAL HepG2 Assay for M06 Transcription Factor (Internal Marker) (AID 2282983; active = hit-call score of the fitted dose curve at least 0.9, where 1 is the maximum); details: HepG2 Attagene TRANS M06 internal marker reporter
Procedure, shortened: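 Background control endpoint: reporter mRNA from transiently transfected HepG2 after 24 h dosing, detected by RT-PCR with capillary electrophoresis fluorescence. Analysed for gain versus DMSO.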

[9] = ATG_M_32_TRANS: Attagene TRANS-FACTORIAL HepG2 Assay for M32 Transcription Factor (Internal Marker) (AID 2282984; active = hit-call score of the fitted dose curve at least 0.9, where 1 is the maximum;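 also: transcript level of a background control reporter unit measured by RT-PCR and capillary electrophoresis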); details: HepG2 Attagene TRANS M32 internal marker reporter
Procedure, shortened: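 Internal-marker readout from a multiplexed transcription reporter panel. HepG2 cells were transfected with GAL4-UAS reporter units, treated 24 hours, and reporter transcript levels determined by fluorescence after RT-PCR and capillary separation.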

[10] = target: Nuclear receptor subfamily 4 group A member 2 (Homo sapiens) (UniProt P43354); assay: ATG_NURR1_TRANS: Attagene TRANS-FACTORIAL HepG2 Assay for human Nuclear Receptor Related Protein 1 (NURR1) (AID 2282985; active = hit-call score of the fitted dose curve at least 0.9, where 1 is the maximum); details: HepG2 Attagene TRANS reporter, mRNA readout
Procedure, shortened: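 Endpoint: reporter mRNA increase relative to DMSO. HepG2 cells transfected with reporter units, treated 24 h; RNA processed by RT-PCR, labelling, HpaI digestion and capillary electrophoresis.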

[11] = target: Transcriptional activator Myb (Homo sapiens) (UniProt P10242); assay: ATG_Myb_CIS: Attagene CIS-FACTORIAL HepG2 Assay for human Myeloblastosis (Myb) Proto-Oncogene Transcription Factor (AID 2282986); details: HepG2 Attagene CIS-FACTORIAL Myb reporter transcription; actives raise or lower the signal
Procedure, shortened: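 Endogenous transcription factor activity at a Myb-responsive cis element is reported in human liver HepG2 cells after 24 h chemical treatment. Reporter mRNA is detected by RT-PCR and capillary electrophoresis fluorescence, with DMSO as baseline.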

[12] = target: Nuclear respiratory factor 1 (Homo sapiens) (UniProt Q16656); assay: ATG_NRF1_CIS: Attagene CIS-FACTORIAL HepG2 Assay for human Nuclear Respiratory Factor 1 (NRF1) Orphan Gene (AID 2282987); details: HepG2 NRF1 cis-element reporter, Attagene multiplex; actives raise or lower the signal
Procedure, shortened: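 Human hepatoma HepG2 cells carrying transfected promoter-regulated reporter units were incubated with test chemicals for 24 h. Reporter transcripts were measured by RT-PCR plus capillary electrophoresis, and endpoints derived by bidirectional fitting with DMSO as baseline.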

[13] = ATG_M_19_TRANS: Attagene TRANS-FACTORIAL HepG2 Assay for M19 Transcription Factor (Internal Marker) (AID 2282974; active = hit-call score of the fitted dose curve at least 0.9, where 1 is the maximum); details: HepG2 Attagene TRANS-FACTORIAL M19 internal marker reporter
Procedure, shortened: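 After transfection of HepG2 with GAL4-UAS-driven reporter constructs, cells are dosed for 24 h. Total RNA is reverse-transcribed, reporter sequences PCR-amplified and labelled, then HpaI-digested and sized by capillary electrophoresis.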

[14] = ATG_GAL4_TRANS: Attagene TRANS-FACTORIAL HepG2 Assay for GAL4 (Internal Marker) (AID 2282976; active = hit-call score of the fitted dose curve at least 0.9, where 1 is the maximum); details: HepG2 Attagene TRANS GAL4 internal marker reporter
Procedure, shortened: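 First, HepG2 cells were transfected with reporter units under GAL4-UAS control. Next, they were treated with chemical for 24 h. Finally, RNA was reverse-transcribed, PCR-amplified, FAM-labelled and resolved by capillary electrophoresis, with induction scored against DMSO.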

[15] = target: Glucocorticoid receptor (Homo sapiens) (UniProt P04150); assay: ATG_GR_TRANS: Attagene TRANS-FACTORIAL HepG2 Assay for human Glucocorticoid Receptor (GR) (AID 2282978; active = hit-call score of the fitted dose curve at least 0.9, where 1 is the maximum;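 also: activators score as hits since higher reporter transcript over DMSO is fitted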); details: HepG2 Attagene TRANS GR reporter, mRNA transcription
Procedure, shortened: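 Multiplexed TRANS reporter system, HepG2; 24 h exposure; RNA → oligo(dT) RT → reporter-specific PCR → 6-FAM primer extension → HpaI cut → CE fluorescence. Gain-of-signal vs DMSO.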

Measured: outcome

Sequence of X-box-binding protein 1 (Homo sapiens) (P17861 whole entry, looked up): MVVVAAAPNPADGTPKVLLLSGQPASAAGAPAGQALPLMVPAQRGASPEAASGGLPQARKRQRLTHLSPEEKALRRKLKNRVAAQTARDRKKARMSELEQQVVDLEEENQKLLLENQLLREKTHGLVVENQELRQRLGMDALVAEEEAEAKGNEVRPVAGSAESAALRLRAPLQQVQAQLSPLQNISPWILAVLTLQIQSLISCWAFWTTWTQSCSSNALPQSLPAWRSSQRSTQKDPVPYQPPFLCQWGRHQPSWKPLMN
Sequence of Hepatocyte nuclear factor 4-alpha (Homo sapiens) (P41235 whole entry, looked up, the tested form may be a part): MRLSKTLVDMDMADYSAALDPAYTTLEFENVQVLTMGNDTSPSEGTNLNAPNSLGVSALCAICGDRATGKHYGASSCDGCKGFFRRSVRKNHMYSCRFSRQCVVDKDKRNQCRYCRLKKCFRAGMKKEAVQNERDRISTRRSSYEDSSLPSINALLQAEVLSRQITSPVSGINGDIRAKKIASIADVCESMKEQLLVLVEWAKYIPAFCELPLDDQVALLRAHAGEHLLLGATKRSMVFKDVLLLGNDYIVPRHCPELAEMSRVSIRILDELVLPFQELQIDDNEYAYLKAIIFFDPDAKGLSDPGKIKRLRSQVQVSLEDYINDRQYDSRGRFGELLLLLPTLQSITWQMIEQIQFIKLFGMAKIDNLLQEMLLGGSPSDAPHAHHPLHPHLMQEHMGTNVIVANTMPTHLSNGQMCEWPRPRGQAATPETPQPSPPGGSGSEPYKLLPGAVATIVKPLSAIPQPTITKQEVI
Sequence of Nuclear respiratory factor 1 (Homo sapiens) (Q16656 whole entry, looked up): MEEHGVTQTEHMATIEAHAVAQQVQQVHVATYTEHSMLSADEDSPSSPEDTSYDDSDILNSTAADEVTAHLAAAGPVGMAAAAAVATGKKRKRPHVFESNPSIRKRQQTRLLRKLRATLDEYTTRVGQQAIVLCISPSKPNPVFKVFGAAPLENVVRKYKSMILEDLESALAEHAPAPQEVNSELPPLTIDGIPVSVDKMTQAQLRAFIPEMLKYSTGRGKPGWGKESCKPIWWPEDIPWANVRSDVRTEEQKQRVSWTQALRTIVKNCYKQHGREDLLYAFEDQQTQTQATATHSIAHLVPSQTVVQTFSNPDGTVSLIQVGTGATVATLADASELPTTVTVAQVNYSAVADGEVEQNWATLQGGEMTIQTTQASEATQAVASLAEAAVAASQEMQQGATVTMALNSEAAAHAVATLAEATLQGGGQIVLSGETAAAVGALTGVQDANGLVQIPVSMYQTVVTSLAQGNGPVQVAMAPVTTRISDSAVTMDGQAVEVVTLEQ
Sequence of Glucocorticoid receptor (Homo sapiens) (P04150 whole entry, looked up): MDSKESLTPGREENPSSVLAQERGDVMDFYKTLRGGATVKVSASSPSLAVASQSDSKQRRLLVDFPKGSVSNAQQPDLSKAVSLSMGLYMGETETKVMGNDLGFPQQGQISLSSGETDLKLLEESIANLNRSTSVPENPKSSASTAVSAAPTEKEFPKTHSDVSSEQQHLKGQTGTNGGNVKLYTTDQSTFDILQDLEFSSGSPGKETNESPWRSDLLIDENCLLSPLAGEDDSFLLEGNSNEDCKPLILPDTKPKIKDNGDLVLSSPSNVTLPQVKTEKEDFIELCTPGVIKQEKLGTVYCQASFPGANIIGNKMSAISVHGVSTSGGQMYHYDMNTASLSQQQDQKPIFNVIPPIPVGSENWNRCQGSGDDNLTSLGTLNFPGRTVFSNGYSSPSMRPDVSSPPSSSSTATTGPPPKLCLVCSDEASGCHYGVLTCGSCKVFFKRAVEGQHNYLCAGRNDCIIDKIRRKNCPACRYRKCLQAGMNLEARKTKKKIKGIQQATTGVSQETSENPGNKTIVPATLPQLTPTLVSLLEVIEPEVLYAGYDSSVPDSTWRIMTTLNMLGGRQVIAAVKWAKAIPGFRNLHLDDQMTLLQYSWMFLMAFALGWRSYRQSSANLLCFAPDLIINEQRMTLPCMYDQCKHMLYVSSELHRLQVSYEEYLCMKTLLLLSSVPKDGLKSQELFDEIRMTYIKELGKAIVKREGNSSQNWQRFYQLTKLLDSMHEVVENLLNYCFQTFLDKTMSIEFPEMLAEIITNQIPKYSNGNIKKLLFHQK
Sequence of Transcriptional activator Myb (Homo sapiens) (P10242 whole entry, looked up): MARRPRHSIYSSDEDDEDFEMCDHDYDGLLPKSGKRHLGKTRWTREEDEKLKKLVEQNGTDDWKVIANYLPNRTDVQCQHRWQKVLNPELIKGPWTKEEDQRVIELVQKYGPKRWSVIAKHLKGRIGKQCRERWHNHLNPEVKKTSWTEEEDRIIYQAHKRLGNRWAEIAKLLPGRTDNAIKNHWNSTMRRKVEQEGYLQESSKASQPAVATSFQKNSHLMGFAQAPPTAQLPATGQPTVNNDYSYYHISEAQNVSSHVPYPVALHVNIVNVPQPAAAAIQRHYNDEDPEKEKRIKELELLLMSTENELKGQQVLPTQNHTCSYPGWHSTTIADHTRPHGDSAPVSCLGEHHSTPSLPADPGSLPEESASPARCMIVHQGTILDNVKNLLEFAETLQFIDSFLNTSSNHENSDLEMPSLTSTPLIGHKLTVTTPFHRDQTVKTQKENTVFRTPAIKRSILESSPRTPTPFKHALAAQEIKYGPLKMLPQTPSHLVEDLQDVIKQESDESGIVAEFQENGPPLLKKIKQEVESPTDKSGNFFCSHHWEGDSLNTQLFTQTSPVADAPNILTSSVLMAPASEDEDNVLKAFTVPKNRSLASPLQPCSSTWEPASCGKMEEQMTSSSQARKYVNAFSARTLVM
Sequence of Oxysterols receptor LXR-beta (Homo sapiens) (P55055 whole entry, looked up, the tested form may be a part): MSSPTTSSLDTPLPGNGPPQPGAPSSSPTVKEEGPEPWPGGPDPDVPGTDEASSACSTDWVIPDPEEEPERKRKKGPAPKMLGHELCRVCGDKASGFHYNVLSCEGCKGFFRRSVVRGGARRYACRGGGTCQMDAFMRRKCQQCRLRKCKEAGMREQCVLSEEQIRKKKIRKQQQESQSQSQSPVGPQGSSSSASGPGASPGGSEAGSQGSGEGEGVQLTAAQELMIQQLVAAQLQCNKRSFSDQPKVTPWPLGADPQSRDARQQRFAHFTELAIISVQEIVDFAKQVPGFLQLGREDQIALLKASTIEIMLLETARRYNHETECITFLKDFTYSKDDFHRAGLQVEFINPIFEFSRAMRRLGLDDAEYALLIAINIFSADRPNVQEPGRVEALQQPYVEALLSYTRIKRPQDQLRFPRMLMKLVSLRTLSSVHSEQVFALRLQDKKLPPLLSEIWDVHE
Sequence of Nuclear receptor subfamily 4 group A member 2 (Homo sapiens) (P43354 whole entry, looked up): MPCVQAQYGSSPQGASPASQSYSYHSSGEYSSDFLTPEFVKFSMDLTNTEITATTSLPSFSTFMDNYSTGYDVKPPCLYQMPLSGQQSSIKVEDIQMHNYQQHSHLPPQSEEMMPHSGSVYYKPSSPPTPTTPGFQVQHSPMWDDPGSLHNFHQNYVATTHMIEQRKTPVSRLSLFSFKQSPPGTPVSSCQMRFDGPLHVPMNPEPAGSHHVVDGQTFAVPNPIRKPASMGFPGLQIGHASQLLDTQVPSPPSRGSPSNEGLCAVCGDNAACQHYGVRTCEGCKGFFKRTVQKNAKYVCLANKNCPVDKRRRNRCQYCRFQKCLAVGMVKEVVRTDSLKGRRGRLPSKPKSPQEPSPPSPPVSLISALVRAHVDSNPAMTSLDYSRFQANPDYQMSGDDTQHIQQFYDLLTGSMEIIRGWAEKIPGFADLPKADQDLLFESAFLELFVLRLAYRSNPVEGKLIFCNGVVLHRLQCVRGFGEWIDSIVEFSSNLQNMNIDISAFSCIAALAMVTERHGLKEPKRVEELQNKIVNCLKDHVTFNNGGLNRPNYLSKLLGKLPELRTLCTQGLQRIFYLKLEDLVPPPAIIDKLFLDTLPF
Sequence of Estrogen-related receptor gamma (Homo sapiens) (P62508 whole entry, looked up, the tested form may be a part): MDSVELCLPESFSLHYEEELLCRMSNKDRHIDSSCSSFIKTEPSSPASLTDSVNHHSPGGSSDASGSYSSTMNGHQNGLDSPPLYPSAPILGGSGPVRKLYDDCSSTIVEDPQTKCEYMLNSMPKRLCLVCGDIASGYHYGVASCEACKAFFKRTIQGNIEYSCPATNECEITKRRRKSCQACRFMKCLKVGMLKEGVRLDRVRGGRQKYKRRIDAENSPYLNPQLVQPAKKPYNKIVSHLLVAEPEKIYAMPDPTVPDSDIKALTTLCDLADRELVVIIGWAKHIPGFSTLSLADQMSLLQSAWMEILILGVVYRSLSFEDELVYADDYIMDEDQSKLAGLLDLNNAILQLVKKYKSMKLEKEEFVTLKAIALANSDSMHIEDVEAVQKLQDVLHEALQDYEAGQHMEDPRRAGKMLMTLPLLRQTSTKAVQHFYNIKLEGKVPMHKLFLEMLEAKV

COC(=O)/C=C/C(C)=C\C=C\C(C)=C\C=C\C=C(C)\C=C\C=C(C)\C=C\C(=O)O
not listed: [13] | [14] | [15]
inactive: all other assays above

Cc1cccc(N)n1
not listed: [5] | [6] | [9] | [10] | [14] | [15]
inactive: all other assays above

COCCOCCOCCOCCOC
not listed: [5] | [9] | [10] | [13]
inactive: all other assays above

NNC(=O)c1cccc(C(=O)NN)c1
not listed: [5] | [10] | [13]
inactive: all other assays above

CC(=O)CC(N)=O
not listed: [5] | [6] | [10]
inactive: all other assays above

— PubChem BioAssay (EPA / NIEHS)
